The results in this text go back to the supplement of paper PMC8975748.

Where a name gives a salt, the structure may show the parent alone.

The test system of the assay is Saccharomyces cerevisiae BY4741 SeMeCo community. The assay is described as follows: z-score of subpopulation abundance vs DMSO median, subpopulation auxotrophic for HLM; higher = larger share of this subpopulation than in DMSO controls. The following applies: 10 µM; 24 h; SM minimal medium; subpopulation (auxotrophy): HLM. On the procedure:
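Fluorescent four-plasmid SeMeCo (self-establishing metabolically cooperating S. cerevisiae BY4741 community; plasmids pH-mRuby2, pL-mWasabi, pU-eCFP, pM-TagRFP657) was grown 24 h in minimal SM medium with each Selleck FDA-approved drug at 10 µM in 384-well plates. Cells were fixed and imaged by high-content confocal microscopy. For each auxotrophic subpopulation (and the prototroph), a z-score gives the deviation from the DMSO vehicle-control population median.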
For the compound `COc1ccnc(C[S+]([O-])c2nc3cc(OC(F)F)ccc3[nH]2)c1OC` (stereo not given) [Pantoprazole], the “z-score of subpopulation abundance” value stood at 0.09.

On to `CCn1cc(C(=O)O)c(=O)c2cc(F)c(N3CCNC(C)C3)c(F)c21` (stereo not given) [Lomefloxacin HCl], for which the “z-score of subpopulation abundance” value is 0.25. Then `O=C(CCCN1CCC(O)(c2ccc(Cl)cc2)CC1)c1ccc(F)cc1` [Haloperidol], with -0.12; and `O=C1NCC2(CCN(CCc3ccccc3)CC2)O1` [Fenspiride HCl], with 0.35; and `CC1(C)S[C@@H]2[C@H](NC(=O)[C@H](N)c3ccccc3)C(=O)N2[C@H]1C(=O)O` [Ampicillin Trihydrate], with 0.52.

As to `CC(C)C(=O)Oc1ccc(CO)cc1[C@H](CCN(C(C)C)C(C)C)c1ccccc1` [Fesoterodine Fumarate], the “z-score of subpopulation abundance” value is -1. Then `CC[C@@]1(O)C(=O)OCc2c1cc1n(c2=O)Cc2cc3cc(O)ccc3nc2-1` [Hydroxy Camptothecine], with 1.86; and `CCCCOc1ccc(C(=O)CCN2CCCCC2)cc1` [Dyclonine HCl], with -0.52.

For `C#CCN[C@@H]1CCc2ccccc21` [Rasagiline], the “z-score of subpopulation abundance” value was -0.17. For `COc1cccc2c1C(=O)c1c(O)c3c(c(O)c1C2=O)C[C@@](O)(C(C)=O)C[C@@H]3O[C@H]1C[C@H](N)[C@H](O)[C@H](C)O1` [Daunorubicin HCl] the value was -0.29.

Take `NCC[C@H](O)C(=O)N[C@@H]1C[C@H](N)[C@@H](O[C@H]2O[C@H](CN)[C@@H](O)[C@H](O)[C@H]2O)[C@H](O)[C@H]1O[C@H]1O[C@H](CO)[C@@H](O)[C@H](N)[C@H]1O` [Amikacin hydrate]: the “z-score of subpopulation abundance” value was found to be 0.82. In the case of `OC(c1ccccc1)(c1ccccc1)C12CC[N+](CCOCc3ccccc3)(CC1)CC2` [Umeclidinium bromide], the “z-score of subpopulation abundance” value came out at 0.44. For `Cc1c(Cl)cccc1Nc1ccccc1C(=O)O` [Tolfenamic Acid] the value was -0.79; for `C[C@H]1COc2c(N3CCN(C)CC3)c(F)cc3c(=O)c(C(=O)O)cn1c23` [Levofloxacin], -1.03. Then `CCOc1cc(N)c([N+](=O)[O-])cc1C(=O)NC1CCN(CC2CC=CCC2)CC1` (stereo not given) [Cinitapride Hydrogen Tartrate], with -0.29. Turning to `O=C(NCCN1CCOCC1)c1ccc(Cl)cc1`, the “z-score of subpopulation abundance” value is -0.28.

Take `CCN(CC)C(=O)[C@@]1(c2ccccc2)C[C@H]1CN` [Levomilnacipran Hydrochloride]: the “z-score of subpopulation abundance” value was -1.07. Then `CC1=C(C(=O)O)N2C(=O)[C@@H](NC(=O)[C@H](N)C3=CCC=CC3)[C@H]2SC1` [Cefradine], with 0.04. Then `CC1(C)S[C@@H]2[C@H](NC(=O)C(C(=O)O)c3ccccc3)C(=O)N2[C@H]1C(=O)O` (stereo not given in full) [Carbenicillin disodium], with -0.53; and `CCOC(=O)c1ccc(N)cc1` [Benzocaine], with -0.02; and `O=C1OCCN1/N=C/c1ccc([N+](=O)[O-])o1` [Furazolidone], with -0.06.

With `CN1[C@@H]2CC[C@H]1C[C@@H](OC(=O)c1c[nH]c3ccccc13)C2` [Tropisetron], the “z-score of subpopulation abundance” value is 1.12. Then `CN1CCC(=C2c3ccccc3C=Cc3ccccc32)CC1` [Cyproheptadine hydrochloride], with -0.45; and `c1ccc(C2CN3CCSC3=N2)cc1` (stereo not given) [Tetramisole HCl], with -0.45; and `CCC1=C(C)CN(C(=O)NCCc2ccc(S(=O)(=O)NC(=O)N[C@H]3CC[C@H](C)CC3)cc2)C1=O` [Glimepiride], with 0.03. Regarding `CCCCC(F)(F)[C@@]1(O)CC[C@H]2[C@@H](CC(=O)[C@@H]2CCCCCCC(=O)O)O1` [Lubiprostone], the “z-score of subpopulation abundance” value is -1.01.

As for `CCCCc1oc2ccccc2c1C(=O)c1cc(I)c(OCCN(CC)CC)c(I)c1` [Amiodarone HCl], the “z-score of subpopulation abundance” value is 5.74. For `CNCC[C@@H](Oc1ccccc1C)c1ccccc1` [Atomoxetine HCl] the value was -0.77; for `CNC1CCCN(c2c(F)cc3c(=O)c(C(=O)O)cn(C4CC4)c3c2OC)C1` (stereo not given) [Balofloxacin], -0.9; for `O=C(O)c1ccccc1O` [Salicylic acid], -1.09. Regarding `O=S1(=O)CCN(CN2CCS(=O)(=O)NC2)CN1` [Taurolidine], the “z-score of subpopulation abundance” value was -0.64. For `CN(C)CCCN1c2ccccc2Sc2ccccc21` [Promazine hydrochloride] the value was 0.41; for `NC1CCN(c2nc3c(cc2F)c(=O)c(C(=O)O)cn3-c2ccc(F)cc2F)C1` (stereo not given) [Tosufloxacin p-Toluenesulfonate Hydrate], -0.56; for `O=c1c(-c2ccc(O)cc2)coc2c([C@@H]3O[C@H](CO)[C@@H](O)[C@H](O)[C@H]3O)c(O)ccc12` [Puerarin], 1.18.

Consider `Cc1nc(NC(=O)N2CCC[C@H]2C(N)=O)sc1-c1ccnc(C(C)(C)C(F)(F)F)c1` [Alpelisib (BYL719)], for which the “z-score of subpopulation abundance” value was -0.12. For `COc1ccnc(C[S+]([O-])c2nc3cc(-n4cccc4)ccc3[nH]2)c1C` (stereo not given) [Ilaprazole sodium] the value was 3.01; for `CC(=O)[C@@]1(O)CC[C@H]2[C@@H]3C[C@H](C)C4=CC(=O)CC[C@]4(C)[C@H]3CC[C@@]21C` [Medroxyprogesterone], 0.49; for `CN(C)CCN1C(=O)c2cccc3cc(N)cc(c23)C1=O` [Amonafide], -0.38. For `CCC(C)(C)C(=O)O[C@H]1C[C@@H](C)C=C2C=C[C@H](C)[C@H](CC[C@@H]3C[C@@H](O)CC(=O)O3)[C@H]21` [Simvastatin] the value was 3.79; for `COC(=O)C1=C(C)NC(C)=C(C(=O)OCC(C)C)C1c1ccccc1[N+](=O)[O-]` (stereo not given) [Nisoldipine], 0.45.
